Molecules are shown by their SMILES. Unmarked numbers belong to inactive results. Records with an inconclusive call do not appear. Active and inactive are the calls of the source. Unless noted, calls come from the whole dose curve; as a rule, active = well fitted curve in either direction with a large enough effect (not every such curve was filed as active); inconclusive = small, poorly fitted or top-dose-only effect, or another doubt; inactive = flat fitted curve, though single readings scatter.

The target in experiment [1] is Lysosomal acid glucosylceramidase (Homo sapiens) (UniProt P04062). The experiment is described as follows: Glucocerebrosidase-p2 (AID 348; in the data active = potency below about 10 µM; note: potency is the fitted concentration of half-maximal effect). Conditions: purified GBA, blue fluorogenic substrate, 40 min. The gist of the method: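 Normal human glucocerebrosidase (0.2 nM) with blue fluorogenic substrate (80 uM final) in citrate/phosphate pH 5.9 with 10mM sodium taurocholate, 0.01% tween-20; 40 min RT, NaOH/glycine stop; fluorescence Ex 365/Em 440; AC50 from a titration from 0.6 nM upwards.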
Lysosomal acid glucosylceramidase (Homo sapiens), sequence (P04062 whole entry, looked up): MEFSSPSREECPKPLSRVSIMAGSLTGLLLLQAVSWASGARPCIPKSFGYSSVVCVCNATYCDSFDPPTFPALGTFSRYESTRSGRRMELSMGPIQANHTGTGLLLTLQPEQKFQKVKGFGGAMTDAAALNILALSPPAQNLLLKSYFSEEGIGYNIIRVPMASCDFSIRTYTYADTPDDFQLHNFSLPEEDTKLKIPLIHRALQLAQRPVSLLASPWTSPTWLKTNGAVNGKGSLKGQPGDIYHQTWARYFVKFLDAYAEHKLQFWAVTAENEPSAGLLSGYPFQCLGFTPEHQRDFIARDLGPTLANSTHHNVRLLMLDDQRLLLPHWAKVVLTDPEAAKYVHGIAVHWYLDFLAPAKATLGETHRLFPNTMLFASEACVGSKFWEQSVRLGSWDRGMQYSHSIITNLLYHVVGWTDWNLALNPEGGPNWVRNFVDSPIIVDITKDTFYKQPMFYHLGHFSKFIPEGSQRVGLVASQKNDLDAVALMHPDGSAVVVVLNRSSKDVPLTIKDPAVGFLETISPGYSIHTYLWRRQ

The nature of experiment [2]: AP1 Signaling Pathway (AID 357).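 Note: ME-180 reporter cells stimulated with EGF at its EC50 level; % is set by controls: 0 for no effect and ±100 for the full control effect.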 The settings on record: ME-180 AP-1-bla reporter, EGF-induced, beta-lactamase ratio, 5 h; at 7.69 µM (top of the series) unless noted. In outline:
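First, ME-180 AP-1-bla cells were cultured overnight at 37 °C in low-serum Opti-MEM. Next, titrated compounds with EC50 EGF were incubated 5 hours. Finally, CCF4 was added for 2.5 hours and the 460/530 nm ratio recorded.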

Experiment [3] has as its target Cytochrome P450 1A2 (Homo sapiens) (UniProt P05177). Nature of the experiment: p450-cyp1a2 (AID 410; calls by dose curve; note: potency is the fitted concentration of half-maximal effect). Conditions: recombinant CYP1A2, luciferin-ME demethylation, luminescence; series mostly up to 11.4 µM. The gist of the method:
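O-Demethylation of luciferin 6' methyl ether by human CYP1A2 is monitored as luciferase luminescence. Substrate sits at Km (100uM); enzyme is 20nM. Values are scaled to 57 uM furafylline as maximal inhibition.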

The nature of experiment [4]: NFAT Signaling Pathway (AID 444).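 Note: carbachol stimulus at about its EC50 of 1 µM final; % is set by controls: 0 for no effect and ±100 for the full control effect.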 Conditions: Jurkat NFAT-bla M1, carbachol, beta-lactamase ratio, 5 h; at 7.69 µM (top of the series) unless noted. The gist of the method: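 Jurkat cells carrying an NFAT-driven β-lactamase reporter and co-transfected muscarinic M1 receptor were treated with compound plus carbachol (1 uM final, an EC50 level) for 5 h at 37 °C. CCF4 loading followed for 1 h at RT; 460/530 nm ratio gave %activity.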

Experiment [5] in a line: Stat Signaling Pathway (AID 446).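 Note: ME-180 cervical cancer cells given 40 pM IL-6 alongside compound; SIE-controlled beta-lactamase reporter measured as 460/530 nm FRET emission ratio; % is set by controls: 0 for no effect and ±100 for the full control effect.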 Conditions: ME-180 SIE beta-lactamase reporter, IL-6 stimulated, 5 h; at 7.69 µM (top of the series) unless noted. The gist of the method:
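Normalization used AC90 stimulation (300 pM IL-6) and AC90 inhibition (125 nM pan-JAK inhibitor at 40 pM IL-6). The underlying signal is SIE-driven beta-lactamase in ME-180 cells after 5 h IL-6 exposure with compound.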

Experiment [6] has as its target Mitogen-activated protein kinase 10 (Mus musculus) (UniProt Q61831). The experiment is described as follows: JNK3 AlphaScreen Assay (AID 530).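 Note: kinase came from lysate of stimulated human HepG2 cells; signal reports phosphorylation of biotinylated GST-cJun 1-79 at Ser73 with 10 µM ATP; % is set by controls: 0 for no effect and ±100 for the full control effect.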 The settings on record: JNK3 lysate, c-Jun phosphorylation; series mostly up to 11.4 µM. In outline:
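Phosphorylation of biotinylated GST-cJun(1-79) at Ser73 is measured by AlphaScreen proximity luminescence. Enzyme is JNK3 in HepG2 lysates activated with interleukin-1beta and tumor necrosis factor alpha; ATP is 10 uM final.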

Experiment [7] deals with 3',5'-cyclic-AMP phosphodiesterase 4B (Homo sapiens) (UniProt Q07343). Nature of the experiment: qHTS Assay for Inhibitors of PDE-IV (AID 607; active = well fitted activation curve with a large enough effect in the main read-out, with a control signal flat, not every such curve was filed as active; note: % of control where 0% means no effect). The settings on record: HEK293 ACTOne CNG channel cells, membrane potential fluorescence; series mostly up to 22.9 µM. The gist of the method: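 HEK293 ACTOne cells with CNG channel (1000/well), endogenous PDE4; membrane potential dye, compounds up to 22.9 uM final. Fluorescence Ex 535/Em 590; RO 20-1724 (100 uM final) as reference.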
3',5'-cyclic-AMP phosphodiesterase 4B (Homo sapiens), sequence (Q07343 whole entry, looked up): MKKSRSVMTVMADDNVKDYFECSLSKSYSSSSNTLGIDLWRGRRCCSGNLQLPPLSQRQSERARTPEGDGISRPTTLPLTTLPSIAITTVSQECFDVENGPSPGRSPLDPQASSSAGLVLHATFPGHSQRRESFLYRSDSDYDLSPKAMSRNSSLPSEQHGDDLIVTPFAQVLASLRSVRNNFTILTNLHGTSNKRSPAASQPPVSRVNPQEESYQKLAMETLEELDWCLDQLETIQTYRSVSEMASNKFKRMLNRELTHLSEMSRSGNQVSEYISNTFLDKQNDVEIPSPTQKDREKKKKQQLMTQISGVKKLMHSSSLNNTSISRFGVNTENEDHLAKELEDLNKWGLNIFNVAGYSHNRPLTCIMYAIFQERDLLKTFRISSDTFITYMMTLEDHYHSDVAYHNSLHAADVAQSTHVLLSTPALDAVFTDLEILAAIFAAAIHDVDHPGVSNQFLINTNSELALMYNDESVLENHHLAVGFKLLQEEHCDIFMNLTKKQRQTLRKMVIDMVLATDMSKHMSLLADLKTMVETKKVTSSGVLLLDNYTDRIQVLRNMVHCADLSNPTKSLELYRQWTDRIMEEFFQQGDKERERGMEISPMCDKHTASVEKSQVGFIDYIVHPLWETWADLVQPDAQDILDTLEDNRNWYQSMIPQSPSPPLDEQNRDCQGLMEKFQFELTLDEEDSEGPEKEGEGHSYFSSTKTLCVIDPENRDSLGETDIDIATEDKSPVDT

The target of experiment [8] is Glucocorticoid receptor (Homo sapiens) (UniProt P04150). The experiment is described as follows: GR-GFP Redistribution (AID 450;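 active = compounds whose dose series gives a full or clear partial fitted curve of increased nuclear translocation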; note: potency is the fitted concentration of half-maximal effect). Conditions: U2OS GR-GFP nuclear translocation, laser cytometry, 2 h.
Glucocorticoid receptor (Homo sapiens), sequence (P04150 whole entry, looked up, the tested form may be a part): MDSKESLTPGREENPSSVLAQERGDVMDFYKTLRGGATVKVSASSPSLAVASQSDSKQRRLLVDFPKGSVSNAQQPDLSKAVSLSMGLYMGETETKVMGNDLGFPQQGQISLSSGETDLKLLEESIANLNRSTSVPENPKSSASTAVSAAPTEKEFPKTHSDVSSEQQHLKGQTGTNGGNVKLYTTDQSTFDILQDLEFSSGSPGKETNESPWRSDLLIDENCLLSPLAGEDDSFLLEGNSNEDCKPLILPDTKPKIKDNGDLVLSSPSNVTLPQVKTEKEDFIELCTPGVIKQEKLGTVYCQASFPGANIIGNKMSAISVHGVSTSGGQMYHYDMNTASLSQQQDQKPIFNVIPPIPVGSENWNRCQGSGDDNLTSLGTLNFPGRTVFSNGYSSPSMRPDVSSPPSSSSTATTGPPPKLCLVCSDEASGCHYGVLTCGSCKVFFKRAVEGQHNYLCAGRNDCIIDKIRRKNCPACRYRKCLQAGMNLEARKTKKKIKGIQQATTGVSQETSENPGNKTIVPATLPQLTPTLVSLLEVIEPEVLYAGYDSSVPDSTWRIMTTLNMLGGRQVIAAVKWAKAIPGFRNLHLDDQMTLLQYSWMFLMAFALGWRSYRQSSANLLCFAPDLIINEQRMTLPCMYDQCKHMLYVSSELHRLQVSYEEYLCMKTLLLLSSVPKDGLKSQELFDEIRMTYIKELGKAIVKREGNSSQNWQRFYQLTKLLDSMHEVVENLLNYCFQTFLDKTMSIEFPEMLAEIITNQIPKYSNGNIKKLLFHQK
For experiment [9] the target is unchanged. Nature of the experiment: GR-EFC Redistribution (AID 451; calls by dose curve; note: potency is the fitted concentration of half-maximal effect). Conditions: CHO-K1 GR-EFC translocation, beta-gal luminescence, 2 h. The gist of the method: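 CHO-K1 cells stably expressing nuclear-localized β-gal enzyme acceptor and GR fused C-terminally to the enzyme donor fragment; ligand-driven nuclear translocation restores β-gal by complementation. Compounds titrated up to 46 uM final, 2 h at 37 °C; luminescence read.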

For experiment [10], the target named is Cytochrome P450 2C9 (Homo sapiens) (UniProt P11712). Nature of the experiment: qHTS Assay for Inhibitors and Substrates of Cytochrome P450 2C9 (AID 883; active = well fitted curve in the direction sought with a large enough effect; an effect the other way counts as inactive or inconclusive; note: potency is the fitted concentration of half-maximal effect; nearly all actives have a fitted effect of over 60% in size). The settings on record: recombinant CYP2C9, luciferin-H luminescence, 60 min; series mostly up to 11.4 µM. The gist of the method:
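CYP2C9 deoxyluciferin hydroxylation, 37C, 60 min with NADPH regeneration; 10nM enzyme, 100uM Luciferin-H (KM). Glo detection reagent stopped reaction; luminescence normalized to sulphaphenazole (57uM) full inhibition.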

The nature of experiment [11]: qHTS Assay for Identification of Small Molecule Agonists for Hypoxia Response Element Signaling Pathway (AID 914; active = well fitted activation curve with a large enough effect in the signal ratio, with a control signal flat, not every such curve was filed as active; the % refers to the signal ratio; note: % of control where 0% means no effect). The settings on record: ME-180 (cervical carcinoma) HRE-bla reporter, beta-lactamase ratio, CoCl2, 17 h; activation: active compounds read high. In outline:
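In Opti-MEM containing 0.5% dialyzed FBS and 10 mM HEPES, ME-180 HRE-bla cells received a compound titration and EC50 CoCl2. They were incubated 17 hours, then CCF4-loaded 2.5 hours at room temperature before ratio reading.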

Experiment [12] addresses Cytochrome P450 3A4 (Homo sapiens) (UniProt P08684). Nature of the experiment: qHTS Assay for Activators of Cytochrome P450 3A4 (AID 885; active = well fitted curve in the direction sought with a large enough effect; an effect the other way counts as inactive or inconclusive; note: nearly all actives have a fitted effect of over 65% in size). Conditions: recombinant CYP3A4, Luciferin-PPXE luminescence, 60 min; series mostly up to 11.4 µM. In outline:
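Human CYP3A4 dealkylates Luciferin-PPXE to luciferin, which luciferase detection converts to light. Substrate was at its KM (25uM), buffer 200mM KPO4, reaction 60 min at RT.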

For experiment [13] the target is unchanged. Nature of the experiment: qHTS Assay for Inhibitors and Substrates of Cytochrome P450 3A4 (AID 884; active = well fitted curve in the direction sought with a large enough effect; an effect the other way counts as inactive or inconclusive; note: potency is the fitted concentration of half-maximal effect; nearly all actives have a fitted effect of over 50% in size). Conditions: recombinant CYP3A4, Luciferin-PPXE luminescence; series mostly up to 57.1 µM. The gist of the method:
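Luminescent readout of luciferin produced by CYP3A4 (20 nM) dealkylation of Luciferin-PPXE, 25 uM (its KM). NADPH-driven reaction ran 60 min at RT after 10 min compound preincubation; data scaled to 57 uM ketoconazole as 100% inhibition.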

For experiment [14], the target named is Cytochrome P450 2D6 (Homo sapiens) (UniProt P10635). Nature of the experiment: qHTS Assay for Inhibitors and Substrates of Cytochrome P450 2D6 (AID 891; active = well fitted curve in the direction sought with a large enough effect; an effect the other way counts as inactive or inconclusive; note: potency is the fitted concentration of half-maximal effect; nearly all actives have a fitted effect of over 60% in size). Conditions: recombinant CYP2D6, luciferin-ME EGE luminescence; series mostly up to 11.4 µM. In outline:
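Luminescent read-out of luciferin formed by 5 nM human CYP2D6 demethylating 30 uM Luciferin-ME EGE (Km level) over 60 min at room temperature after NADPH regeneration addition. Data normalized to full inhibition by 1.43 uM quinidine.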

Cytochrome P450 3A4 (Homo sapiens), sequence (P08684 whole entry, looked up): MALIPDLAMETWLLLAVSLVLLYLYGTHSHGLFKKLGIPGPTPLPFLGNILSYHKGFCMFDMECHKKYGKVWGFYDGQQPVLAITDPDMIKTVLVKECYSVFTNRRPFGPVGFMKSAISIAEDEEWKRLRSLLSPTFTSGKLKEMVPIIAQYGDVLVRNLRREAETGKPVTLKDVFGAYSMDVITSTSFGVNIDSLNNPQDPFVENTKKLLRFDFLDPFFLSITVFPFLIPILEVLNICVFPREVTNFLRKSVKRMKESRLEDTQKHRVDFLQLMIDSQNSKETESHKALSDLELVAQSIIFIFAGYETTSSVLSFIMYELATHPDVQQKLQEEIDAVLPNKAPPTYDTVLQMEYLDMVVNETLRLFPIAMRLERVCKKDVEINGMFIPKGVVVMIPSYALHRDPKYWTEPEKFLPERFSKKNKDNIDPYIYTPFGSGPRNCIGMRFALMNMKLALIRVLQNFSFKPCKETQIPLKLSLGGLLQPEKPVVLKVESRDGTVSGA
Cytochrome P450 1A2 (Homo sapiens), sequence (P05177 whole entry, looked up): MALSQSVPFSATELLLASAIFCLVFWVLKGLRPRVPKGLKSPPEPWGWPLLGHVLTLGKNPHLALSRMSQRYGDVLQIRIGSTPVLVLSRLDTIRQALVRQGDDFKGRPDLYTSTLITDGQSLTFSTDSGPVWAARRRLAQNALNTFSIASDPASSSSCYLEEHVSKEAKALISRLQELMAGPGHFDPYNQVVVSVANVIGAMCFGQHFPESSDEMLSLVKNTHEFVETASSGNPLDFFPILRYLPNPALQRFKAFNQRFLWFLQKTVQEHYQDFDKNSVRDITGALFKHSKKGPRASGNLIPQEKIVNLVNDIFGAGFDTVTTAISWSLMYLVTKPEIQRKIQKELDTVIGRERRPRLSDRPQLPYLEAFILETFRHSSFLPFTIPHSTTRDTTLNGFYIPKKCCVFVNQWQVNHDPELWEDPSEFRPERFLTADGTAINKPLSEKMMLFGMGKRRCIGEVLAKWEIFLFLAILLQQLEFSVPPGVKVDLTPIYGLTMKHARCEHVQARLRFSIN
Cytochrome P450 2D6 (Homo sapiens), sequence (P10635 whole entry, looked up): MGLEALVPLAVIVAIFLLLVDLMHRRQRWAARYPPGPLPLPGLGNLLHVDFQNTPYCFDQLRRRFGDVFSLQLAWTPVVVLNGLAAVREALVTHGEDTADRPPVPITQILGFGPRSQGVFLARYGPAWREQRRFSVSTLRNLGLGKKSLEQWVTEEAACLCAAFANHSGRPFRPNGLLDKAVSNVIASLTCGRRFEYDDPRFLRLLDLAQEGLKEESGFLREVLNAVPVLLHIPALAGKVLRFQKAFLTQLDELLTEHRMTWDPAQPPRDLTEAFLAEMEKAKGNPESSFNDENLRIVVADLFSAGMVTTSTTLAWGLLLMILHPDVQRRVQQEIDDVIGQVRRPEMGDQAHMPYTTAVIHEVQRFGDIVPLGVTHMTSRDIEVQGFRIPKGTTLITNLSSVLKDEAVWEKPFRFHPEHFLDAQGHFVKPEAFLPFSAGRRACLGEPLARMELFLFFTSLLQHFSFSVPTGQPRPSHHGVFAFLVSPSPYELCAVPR
Cytochrome P450 2C9 (Homo sapiens), sequence (P11712 whole entry, looked up): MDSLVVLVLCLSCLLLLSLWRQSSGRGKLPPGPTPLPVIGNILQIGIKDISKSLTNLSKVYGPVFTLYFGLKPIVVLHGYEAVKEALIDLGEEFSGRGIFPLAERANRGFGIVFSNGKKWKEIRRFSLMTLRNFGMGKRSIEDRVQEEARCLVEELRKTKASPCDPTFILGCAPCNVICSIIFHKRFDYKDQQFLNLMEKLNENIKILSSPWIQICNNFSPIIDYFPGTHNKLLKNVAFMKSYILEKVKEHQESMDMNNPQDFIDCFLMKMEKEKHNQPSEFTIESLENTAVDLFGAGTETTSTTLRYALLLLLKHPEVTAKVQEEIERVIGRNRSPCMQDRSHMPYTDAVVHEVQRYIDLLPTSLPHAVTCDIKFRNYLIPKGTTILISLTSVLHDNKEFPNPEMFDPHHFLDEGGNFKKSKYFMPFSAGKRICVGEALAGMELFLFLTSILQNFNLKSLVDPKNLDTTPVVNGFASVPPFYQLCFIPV

For `COc1cc(-c2[o+]c3cc(O)cc(O)c3cc2O)cc(O)c1O`, the Potency in experiment [1] was more than 11.4 µM. Also, the activity change, negative = inhibition was 19.4% in experiment [2], -19.9% [at 2.29 µM] in experiment [3] and 20.3% in experiment [4]. For the same compound, the activity, negative = inhibition in [5] is 0.423%. Besides, the Potency entry in [6] and in experiment [7] was “inactive” in each case.
`Cc1cc(C)c2c(SCc3ccc(Cl)cc3Cl)nc(N)nc2n1`: the Potency in experiment [1] is more than 11.4 µM; in experiment [3], 3.16 µM (active); in experiment [8], more than 46 µM; in experiment [9], more than 9.22 µM. For the same compound, the activity change, negative = inhibition in [2] was 0.307%; in [4], -14.4%. The Potency result in experiment [6] and in [7] was “inactive” each time.
As for `Cc1cc(SCC(=O)c2ccc(Br)cc2)cc(C)[o+]1`, the Potency in experiment [1] is more than 11.4 µM; in [3], 3.98 µM (active); in [8], more than 46 µM; in [9] it was more than 9.22 µM; in [10] it was 2.51 µM (active). The activity change, negative = inhibition in experiment [2] is -6.95%; in [4] it was 27.1%. The Potency result in experiment [6] and in experiment [7] was “inactive” each time. In addition, the activation in experiment [11] is 15.2%.
With `Cc1nc2cnc(N3CCNCC3)nc2n(-c2ccccc2)c1=O`, the Potency in experiment [1] is more than 11.4 µM; in [3], 10 µM (active); in [8], more than 9.22 µM; in experiment [9] it was more than 46 µM. Moreover, the results for the activity change, negative = inhibition in [2] and in [4] were -4.43% and 1.83%, respectively. Also, the Potency entry in experiment [6], in [7] and in experiment [12] was “inactive” in each case.
In the case of `N/C(=N\O)c1cn([C@@H]2O[C@@H](CO)[C@H](O)[C@@H]2O)c2ncnc(NO)c12`, the Potency in [1] is more than 11.4 µM; in [8], more than 46 µM; in experiment [9], more than 9.22 µM. Further, the figures for the activity change, negative = inhibition in experiment [2], in experiment [3] and in experiment [4] were 5.84%, -18.7% [at 2.29 µM] and 19.5%, respectively. Besides, the Potency entry in [6] and in [7] was “inactive” each time.
For the compound `Oc1ccc(Cn2c(-c3ccc(O)cc3)nc3ccccc32)cc1`, the Potency in experiment [1] was more than 11.4 µM; in experiment [8] it was more than 46 µM; in experiment [9], more than 9.22 µM. In addition, the activity change, negative = inhibition was 0.507% in [2] and 20.6% in experiment [4]. In addition, the Potency result in experiment [3], in experiment [6] and in [7] was “inactive” throughout.
Consider `CN(C)CCCN1c2ccccc2Sc2cnccc21`, for which the Potency in experiment [1] is more than 11.4 µM; in [3] it was 0.501 µM (active); in [8] it was more than 46 µM; in experiment [9], more than 9.22 µM; in [13], 1.58 µM (active); in experiment [14], 1.58 µM (active). Further, the activity change, negative = inhibition in experiment [2] is 6.06%; in experiment [4], -14.8%. Further, the Potency result in experiment [6], in experiment [7] and in experiment [12] was “inactive” each time.
As to `O=C(O)CSc1nc2ccccc2[nH]1`, the values for the Potency in [1], in experiment [8] and in experiment [9] were more than 11.4 µM, more than 46 µM and more than 9.22 µM, respectively. In addition, the activity change, negative = inhibition in experiment [2] is 3.97%; in experiment [4], -2.37%. The Potency entry in experiment [3], in experiment [6] and in experiment [7] was “inactive” throughout.

Values taken from PubChem BioAssay (NCATS).
